Compounds with a hit are over-represented: about 5.9% of the library has one in this group of screens.
GALK inhibitor: galactokinase (human) inhibition | Potency, µM (titrated, usually from 57.5 µM), inactives show at the top dose activity change, negative = inhibition, hits mostly inhibitors | 0.007% of 270,000 active | P51570 | Purified GALK, Kinase-Glo residual ATP luminescence; note: potency is the fitted concentration of half-maximal effect
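Human GALK (5 nM) with 35 uM ATP and 100 uM galactose in 20 mM HEPES pH 8.0, 5 mM MgCl2, 60 mM NaCl, 1 mM DTT, 0.01% BSA. After 1 h at room temperature, leftover ATP was read by Kinase-Glo Plus luminescence.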
VP16 counter: counter-screen for ROR gamma inhibitors: Gal4-VP16 reporter; Drosophila S2 Gal4-VP16 UAS-luciferase, luminescence, 20 h; AID 2546; 3.5% of 310,000 active; Potency, µM (highest dose often 53.6 µM), for the others: top-dose activity, negative = inhibition, hits mostly inhibitors;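 note: Gal4-VP16 expression switched on by copper sulfate through the metallothionein promoter; potency is the fitted concentration of half-maximal effect; nearly all actives have a fitted effect of over 50% in size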
TrxR1 substrate: is turned over as a substrate by rat TrxR1. purified TrxR1 substrate turnover, NADPH consumption readout. Potency, µM (series often up to 114 µM), without a hit: top-dose activity change, negative = substrate turnover. 0.01% of 390,000 active; note: potency is the fitted concentration of half-maximal effect; nearly all actives have a fitted effect of over 50% in size
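Rat TrxR1, dispensed at 90 nM, was prereduced with 400 uM NADPH (final) for 5 min at ~22 deg C, then incubated with compound 15 min before 400 uM selenite. A first-read NADPH fluorescence drop versus no-compound background flagged substrates.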
rTrxR1 inhibitor: inhibitors of rat thioredoxin reductase 1 | recombinant rTrxR1, NADPH fluorescence consumption, selenite substrate | Potency, µM (doses to about 114 µM), inactives show at the highest dose activity change, negative = inhibition, hits mostly inhibitors | 1% of 390,000 active; note: potency is the fitted concentration of half-maximal effect; nearly all actives have a fitted effect of over 65% in size
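Rat TrxR1 (90 nM in the dispensed reagent) was pre-reduced with 400 uM NADPH for 5 min at room temperature, then incubated with compound for 15 min. After 400 uM selenite was added, NADPH fluorescence (Ex 340/Em 450 nm) was followed for 8 min.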
RORg inh: ROR gamma (mouse) transcription inhibition. P51450. Drosophila S2 Gal4-RORgamma UAS-luciferase reporter, 20 h. Potency, µM (doses to about 53.6 µM), without a hit: top-dose activity change, negative = inhibition, actives largely listed as inhibitors. 5.4% of 310,000 active. AID 2551; note: potency is the fitted concentration of half-maximal effect; nearly all actives have a fitted effect of over 60% in size
Target sequence (P51450 whole entry, looked up, the tested form may be a part): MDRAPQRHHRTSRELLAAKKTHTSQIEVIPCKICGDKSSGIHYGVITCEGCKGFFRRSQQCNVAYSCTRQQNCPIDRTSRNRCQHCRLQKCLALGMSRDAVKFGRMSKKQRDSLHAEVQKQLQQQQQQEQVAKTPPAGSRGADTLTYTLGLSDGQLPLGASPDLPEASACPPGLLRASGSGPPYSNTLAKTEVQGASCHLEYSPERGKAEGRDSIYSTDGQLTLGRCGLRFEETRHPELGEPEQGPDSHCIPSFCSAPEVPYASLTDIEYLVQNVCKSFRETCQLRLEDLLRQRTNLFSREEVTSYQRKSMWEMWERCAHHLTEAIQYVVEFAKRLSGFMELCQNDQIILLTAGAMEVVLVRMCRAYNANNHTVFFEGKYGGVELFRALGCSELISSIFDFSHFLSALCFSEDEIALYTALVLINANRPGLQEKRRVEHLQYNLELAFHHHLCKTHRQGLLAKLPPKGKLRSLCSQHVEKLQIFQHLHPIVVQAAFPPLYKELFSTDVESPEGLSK
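Drosophila Schneider cells stably carrying a metallothionein-driven Gal4 DBD–ROR gamma fusion and a UAS-Photinus luciferase reporter were exposed to compound for 1 hr, then induced with copper sulfate (700 uM final) for 20 hr at ambient temperature before luminescence reading.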
Coupling enz: counter-screen for Giardia aldolase inhibitors: coupling enzyme system. 0.67% of 290,000 active. activity change, negative = inhibition, % at 58.2 µM, hits read low. AID 2472. coupling enzyme system counterscreen, AmpLite Red fluorescence; in the data active = activity change below about -30%
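Counterscreen of the coupled detection system alone, without aldolase: glyceraldehyde-3-phosphate coupling enzymes plus AmpLite Red readout. Compounds at 57.5 uM final, 10 min RT preincubation, 20 min RT reaction, fluorescence 525/598 nm.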
Active calls of the source: *; ? = inconclusive; / = not tested or not shown; [ ] = another dose, or the depositor's remark. Unless noted, calls come from the whole dose curve; as a rule, active = well fitted curve in the direction sought with a large enough effect; inconclusive = small, poorly fitted or top-dose-only effect, or another doubt; inactive = no such curve, though single readings can be large; an effect the other way counts as inactive or inconclusive. % is set by controls: 0 for no effect and ±100 for the full control effect.

SMILES	GALK inhibitor	VP16 counter	TrxR1 substrate	rTrxR1 inhibitor	RORg inh	Coupling enz
COc1ccc(/C=N/Nc2ncc(C(F)(F)F)cc2Cl)c(OC)c1OC	1.4%	7.94µM*	-5.0%	-1.9%	2.82µM*	0.6
CNc1ccccc(C(=O)/C=C/c2ccccc2OC)c1=O	/	?	-11.1%	8.91µM*	?	-30.5*
CCCCS(=O)(=O)c1oc(-c2ccc(F)cc2)nc1S(=O)(=O)c1ccccc1	/	/	-2.7%	1.12µM*	/	/
N#C/C(=C\c1ccc(Br)cc1)c1nc(-c2cc3cc(Br)ccc3oc2=O)cs1	/	/	-5.0%	-2.4%	/	/
Cc1ccc(Nc2nc(-c3ccc(F)cc3)cs2)nc1	-9.7%	?	3.3%	20.9%	-26.4%	-2.9
CCOC(=O)c1ccc(CNC(=O)c2cc(C(C)(C)C)oc2C)o1	-2.9%	?	-12.7%	?	6.31µM*	2.5
Cc1ccc(C)c(NC(=S)c2nc3ccccc3s2)c1	1.8%	0.708µM*	4.3%	-0.6%	0.398µM*	6.7
COc1ccc(NC(=S)N(CCCN2CCCC(C)C2)Cc2cccs2)cc1 (stereo not drawn)	-0.1%	-6.8%	9.8%[57.1 µM]	28.7%[57.1 µM]	11.2µM*	0.0
COc1ccc(-n2cc(-c3ccccc3)[nH]c2=S)cc1	1.7%	3.55µM*	0.4%	-20.0%[11.4 µM]	2.24µM*	-0.5
COc1cccc(NC(=O)NCCCSC2CCCCC2)c1	-1.5%	0.7%	-0.4%[57.1 µM]	2.1%[57.1 µM]	-0.9%	3.7
O=C(CCl)NC(=O)NC12CC3CC(CC(C3)C1)C2	-5.9%	?	7.8%	14.1µM*	?	3.2
CCOc1ccc(-n2c(N)c(-c3nc4ccccc4[nH]3)sc2=S)cc1	-1.6%	?	-11.0%	11.7%[57.1 µM]	?	-0.6
Cc1cc(-c2ccccc2)nc(N/N=C/c2ccco2)n1	2.7%	?	-5.5%	-16.6%	8.91µM*	1.1
CCOC(=O)C1C2C=CC3(CN(c4ccc(Cl)c(F)c4)C(=O)C13)O2 (stereo not drawn)	-0.7%	4.6%	-3.4%[57.1 µM]	6.5%[57.1 µM]	?	-0.1
COC(=O)C1=C(C)N(Cc2ccco2)C(=O)C1	-3.0%	21.5%	0.3%	?	10µM*	-19.6
Cc1cnc(NC(=O)c2ccc3c(c2)OCCO3)s1	/	/	3.1%	7.5%	/	/
COCCCNC1=C(Cl)C(=O)c2ccccc2C1=O	5.6%	-17.5%	-3.1%	15.9%	-28.2%	-20.9
COc1ccc(CNC(=S)NCc2ccc(F)cc2)cc1	-3.5%	?	2.2%	27.2%	11.2µM*	/
Cc1cccc(OCc2ccccc2)n1	/	/	-1.3%[57.1 µM]	4.2%[2.29 µM]	/	/
S=c1[nH]nc(C2CCCCC2)n1/N=C/c1ccccc1Br	-3.9%	?	1.1%	2.8%	?	-6.7
Cc1ccc2oc(-c3ccccc3)c(O)c(=O)c2c1	/	14.1µM*	/	/	6.31µM*	2.5
Cc1ccc(NC(=S)Nc2cccnc2)c(S(=O)(=O)N2CCCCC2)c1	1.4%	15.8µM*	5.5%	?	?	-0.4
CSc1ccc(CN(C)Cc2nc3ccccc3c(=O)[nH]2)cc1	0.5%	?	3.8%	21.6%	?	0.1
Nc1ccc(O)cc1C(=O)OCC(=O)C12CC3CC(CC(C3)C1)C2	6.0%	9.3%	15.0%[57.1 µM]	3.6%[57.1 µM]	-16.2%	-46.8*
N=C1SCC(=O)N1c1ncc(Cc2ccc(F)cc2)s1	1.7%	0.199µM*	-4.3%	5.4%	0.316µM*	-0.4
SMILES	GALK inhibitor	VP16 counter	TrxR1 substrate	rTrxR1 inhibitor	RORg inh	Coupling enz
CCOc1ccc(CNC(=S)NCc2ccc(OCC)cc2)cc1	0.4%	?	-19.8%[57.1 µM]	21.6%[57.1 µM]	10µM*	1.4
O=C(N/N=C/c1cccc([N+](=O)[O-])c1)c1c[nH]c2ccccc12	-0.8%	-8.4%	-4.2%	7.3%	?	-8.8
O=C(CSc1nc2ccccc2[nH]1)Nc1ccc(F)cc1	2.0%	-1.1%	12.5%	51.6%	11.7%	-0.4
CN(C)S(=O)(=O)c1ccc(NC(=O)c2ccc([N+](=O)[O-])cc2)cc1	-0.6%	1.0%	-6.6%	7.7%	?	6.9
COc1oc(=O)c2cc(N)ccc2c1Cl	/	14.1µM*	/	/	7.94µM*	1.3
CCn1c(SCC#N)nc2c(c1=O)C1(CCCC1)Cc1ccccc1-2	3.2%	0.3%	-11.8%	-8.2%	-22.2%	4.4
COc1ccc(C(CC(=O)c2ccc(O)cc2)S(=O)(=O)c2ccc(C)cc2)cc1 (stereo not drawn)	1.8%	10µM*	7.4%	28.9%	1.78µM*	-2.7
O=S(=O)(Nc1ccc(-n2cccc2)cc1)c1ccc(Cl)c(Cl)c1	/	-27.6%	-7.4%	18.9%	-25.5%	-1.2
c1ccc(CN2CCN(c3ncccn3)CC2)cc1	-0.1%	-8.6%	7.4%[57.1 µM]	13.2%[57.1 µM]	-7.6%	-4.6
Cc1ccc(-c2csc3ncnc(Sc4nnc(CN5CCCCCC5=O)o4)c23)cc1	2.3%	?	-5.0%	?	10µM*	3.0
CCC(=O)c1ccc(N2CCN(C(=O)c3cccc(F)c3)CC2)c(F)c1	-2.9%	?	-2.9%[57.1 µM]	7.1%[57.1 µM]	23.4%	-1.1
CN(C(=O)CSc1nc2ccc(NC(=O)COc3ccc(F)cc3)cc2s1)c1ccccc1	/	/	4.5%	29.3%	/	/
CCCCn1c(NCc2ccncc2)nc2ccccc21	0.1%	-3.7%	7.2%	24.1%	7.3%	0.6
COc1ccc(S(=O)(=O)CCC(=O)NCc2ccc(C)o2)cc1	/	-3.2%	-0.9%[57.1 µM]	20µM*	-29.2%	3.4
CCOc1ccc(-c2c[n+]3c(n2-c2ccccc2)CCCCC3)cc1	0.9%	3.55µM*	3.9%	6.0%	?	7.8
COc1ccc(NC(=O)Cn2cnc3sc(C)c(S(=O)(=O)N4CCN(c5ccccc5OC)CC4)c3c2=O)cc1OC	/	/	-0.4%	13.9%	/	/
CC(=O)N1CCN(c2nc(CC(C)C)c3c(c2C#N)CCC3)CC1	-0.4%	1.4%	42.1%[57.1 µM]	15.8%[57.1 µM]	11.7%	-0.7
Cc1ccsc1-c1nc(CN2CCCC2c2ccc(F)cc2)c(C)o1 (stereo not drawn)	0.3%	-4.5%	3.6%	0.0%	10µM*	0.3
COc1cc(/C=C(\C#N)C(=O)NC2CCCCC2)ccc1OCc1ccc(C(=O)O)cc1	-0.5%	?	-2.4%[57.1 µM]	-13.5%[57.1 µM]	12.6µM*	8.9
S=c1[nH]nc(COc2ccccc2)n1/N=C/c1ccncc1	6.7%	3.4%	-6.3%	-1.1%	10µM*	5.2
Cc1sc(C(C2C(=O)CC(C)(C)CC2=O)C2C(=O)CC(C)(C)CC2=O)cc1[N+](=O)[O-]	-1.7%	?	-7.0%	2µM*	?	1.4
Cc1cccc(NC(=O)CN2C(=S)NC(C)(C)CC2C)c1C (stereo not drawn)	1.7%	?	8.2%[57.1 µM]	1.9%[57.1 µM]	?	2.4

Screens deposited in PubChem by National Center for Advancing Translational Sciences (NCATS).
